# From PubChem BioAssay (NCI)
# The panel holds about 83,000 compounds, 20% with a hit somewhere; the sample as a whole holds those more often.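 Cell lines were cultured in 96-well plates, exposed to a single compound concentration, and assessed for percent growth 48 hours later.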 Values without a mark were called inactive. The source made the active and inactive calls.
# Tested on: NCI-H522 lung
# Assay: NCI-60 one-dose screen, 48 h (100 = growth as untreated, 0 = no growth, -100 = all killed)
# Conditions: 10 µM unless noted
# Method: Growth inhibition of the NCI-H522 human Non-Small Cell Lung tumor cell line is measured as a screen for anti-cancer activity. Cells are grown in 96 well plates and exposed to the test compound for 48 hours. Compounds are tested at a single concentration, which is 10^-5 M for most compounds. The reported endpoint is percent growth (GI% or GIPRCNT), where numbers from 0 - 100% represent growth inhibition, and numbers from -100% - 0 represent cell death. For example, a value of 40 represents 60% growth inhibition. A value of 0 means no net growth occurred over the course of the experiment. A value of -40 indicates 40% of cells at the beginning of the experiment died by the end of the experiment. A value of -100 means all cells are dead at the end of the experiment.
# NCI-60 Human Tumor Cell Lines Screen was performed using the standard one-dose NCI protocol, which is described in more detail at https://dtp.cancer.gov/discovery_development/nci-60/default.htm.
# Compounds with GIPRCNT values below 10 were considered active. Activity score was based on GIPRCNT using the following formula: […]
# Score is 0 for GIPRCNT values of 100 or above, 50 for GIPRCNT values of 0, and 100 for GIPRCNT values of -100.
row,Structure (SMILES),growth
1,C[C@]12C[C@H](O)[C@H]3[C@@H](CCC4=CC(=O)CC[C@@]43C)[C@@H]1CC[C@@H]2C(=O)CO,16%
2,CC(C)[O-].CC(C)[O-].CN(CCN(C)Cc1cc(F)cc(F)c1[O-])Cc1cc(F)cc(F)c1[O-].[Ti+4],-32.3% (active)
3,CC(C)(C)c1ccc(C(O)CCCN2CCC(C(O)(c3ccccc3)c3ccccc3)CC2)cc1 (stereo not given),-74.6% (active)
4,CCOC(=O)c1c2c(c(C)n1Cc1ccccc1)-c1nc(N)ncc1CC2,96.7%
5,Nc1ccc(C2=NN(c3ccccc3)C(c3ccc(Cl)cc3)C2)cc1 (stereo not given),22.7%
6,CCOc1nc(-c2ccccc2)cc2c(O)c(C(=O)n3nc(C)cc3C)[nH]c(=O)c12,104%
7,COc1ccc(-c2oc3cc(O)c(OC)c(O)c3c(=O)c2OC)cc1O,-30.3% (active)
8,O=C(Nc1ccc(Cl)cc1Cl)Nc1ccc(-c2cccnc2)cc1N1CCC(CO)CC1,53.4%
9,Cc1nn(-c2ccccc2)c(Cl)c1C(CC(=O)c1ccc(Cl)cc1)CC(=O)c1ccc(Cl)cc1,71.6%
10,C=CCOc1ccc2c(c1)CC[C@@H]1[C@@H]2CC[C@@]2(C)[C@H]1CC[C@]2(C)O,60.3%
11,CC1=NN(c2ccccc2Cl)C(=O)/C1=C\c1cn(S(=O)(=O)c2ccc(C)cc2)c2ccccc12,107%
12,Cc1cc(C)n(C(=O)c2nn(-c3ccc(Cl)cc3)cc2O)n1,59.6%
13,CO[C@H]1/C=C/O[C@@]2(C)Oc3c(C)c(O)c4c(O)c(c(/C=N/N5CCN(C)CC5)c(O)c4c3C2=O)NC(=O)/C(C)=C\C=C\C(C)[C@H](O)[C@@H](C)[C@@H](O)[C@@H](C)[C@@H](OC(C)=O)[C@@H]1C (stereo not given in full),105%
14,Cc1nn(-c2ccc(Cl)cc2)c2nc3c(nc12)C(=O)C(=O)c1ccccc1-3,79.7%
15,O=C(O)c1ccc(NC(=O)c2ccc(Nc3ccnc(C(F)(F)F)c3)cc2)cc1,103%
16,C/C(=N/N=C(N)N)c1ccc(N)cc1,91.5%
17,CCC(CC)NCCCCCNc1cc(OC)cc2cccnc12,97.7%
18,ClC1=C(Cl)C(Cl)=C(Cl)C1=Cc1ccc(Cl)cc1,27.5%
19,NNC(=O)NO,86%
20,COc1ccc(-c2csc(NC(=O)c3cc(O)c(O)c(O)c3)n2)cc1,-22.9% (active)

row,Structure (SMILES),growth
1,NNC(=O)C1CC2c3ccccc3C1c1ccccc12 (stereo not given),87%
2,CC1=CC(=O)C(C(C)=Nc2ccccc2Cl)C(=O)O1 (stereo not given),121%
3,Cc1cc(N2CCOCC2)nc(N2CCOCC2)n1,78.6%
4,CCCCOc1ccc(C(C)(C)c2ccc(OCCCC)cc2)cc1,92.3%
5,Cc1cc(Cl)ccc1Nc1nc(C(F)(F)F)ccc1C(=O)NCC(=O)N/N=C/c1c(Cl)cccc1Cl,75.8%
6,Cn1cc(-c2nc(-c3c[nH]c4ncc(F)cc34)cs2)c2cccnc21,140%
7,Cn1cc(-c2nc(-c3c[nH]c4ncccc34)cs2)c2cccnc21,46.5%
8,CC[N+](CC)(CCOCCOCC[N+](CC)(CC)Cc1ccc([N+](=O)[O-])cc1)Cc1ccc([N+](=O)[O-])cc1,93.4%
9,O=[P@@]1(c2ccccc2)O[C@H](COCc2ccccc2)[C@@H](OCc2ccccc2)[C@H](OCc2ccccc2)[C@H]1NCc1ccccc1,20.5%
10,Cn1c(N)c(N=O)c(=O)[nH]c1=O,91.8%
11,CC1(C)OC(=O)C(=Cc2ccccc2Br)C(=O)O1,88.8%
12,Cc1cc(C(=O)O)c(C)cc1C(=O)O,96.5%
13,CCN(CC)CCNc1ccc(Cl)cc1Cl,98.5%
14,O=C(Nc1cccc(-n2cc(-c3ccncc3)c(-c3ccc(O)c(Cl)c3)n2)c1)Nc1ccc(Cl)c(C(F)(F)F)c1,-7.92% (active)
15,CC[C@@H]1OC(=O)[C@H](C)[C@@H](O[C@H]2C[C@@](C)(OC)[C@@H](O)[C@H](C)O2)[C@H](C)[C@@H](O[C@@H]2O[C@H](C)C[C@H](N(C)C)[C@H]2O)[C@](C)(O)C[C@@H](C)[C@@H]2N[C@@H](COCCOC)O[C@H]([C@H]2C)[C@]1(C)O,98.6%
16,O=C1NCN(CCO)CN1,103%
17,CCCOc1ccc2c(c1)CC[C@@H]1[C@@H]2CC[C@@]2(C)[C@H]1CC[C@]2(C)O,76.4%
18,O=C1C2C3C=CC(O3)C2C(=O)N1Nc1ccccc1 (stereo not given),117%
19,O=C(Nc1ccc(Oc2ccc(NC(=O)Nc3ccc([N+](=O)[O-])cc3)cc2)cc1)Nc1ccc([N+](=O)[O-])cc1,-15.3% (active)
20,Cc1cc(=O)n2n1-c1ccc(Cl)cc1NC(=O)C2,96.2%
